# An excerpt weighted towards active compounds, which were near 9.2% of everything screened.
# NPC1 prom act = activators of NPC1 promoter. Huh7 NPC1 promoter luciferase reporter, 24 h. 2.4% of 320,000 active. Potency, µM (highest dose often 9.22 µM), without a hit: top-dose activation, most hits filed as activators; also: % of control where 0% means no effect; nearly all actives have a fitted effect of over 60% in size
#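 Huh7 cells stably carrying NPC1 promoter–luciferase, plated in Opti-MEM with 10% FBS for 2 h, were exposed to compound in DMSO for 24 h at 37 °C; luciferase reagent was added for 10 min and luminescence read.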
# ELG1 repair inh = blocks ELG1-dependent DNA repair in HEK293T cells. HEK293T ELG1-luciferase reporter, luminescence, 16 h; DNA damage induced by 5-fluorouridine. Potency, µM (doses to about 46.1 µM), for the others: top-dose activity change, negative = inhibition, actives largely listed as inhibitors. 2.3% of 330,000 active; also: % is scaled to controls: 0 for no effect and ±100 for the full control effect; nearly all actives have a fitted effect of over 55% in size
#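 Step one: seed 2,000 cells per well. Step two: pin-transfer compound or DMSO alongside 5-fluorouridine. Step three: incubate 16 hr, 37 °C, 5% CO2. Step four: add ONE-Glo, wait 30 min, read luminescence.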
# SMN2 splice up = increases expression of the SMN2 splice variant; HEK293 SMN2-luciferase splicing reporter, luminescence, 30-36 h; Potency, µM (titrated, usually from 46.1 µM), without a hit: at the highest dose activity change, positive = activation, actives largely listed as activators; 2.8% of 210,000 active; AID 1458; also: % of control where 0% means no effect; nearly all actives have a fitted effect of over 55% in size
#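 HEK293 cells carry an SMN2 minigene-luciferase reporter in which exon 7 inclusion puts luciferase in frame. Cells were seeded at 2000 cells/well, attached for 10-12 hours, then exposed to compounds for 30-36 hours at 37C before ONE-Glo luminescence.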
# ELG1 genotox = genotoxicity induction in ELG1-luciferase HEK293T cells; AID 504466; HEK293T ELG1-luciferase reporter, luminescence, 16 h; Potency, µM (top dose mostly 46 µM), for inactives: at the highest dose activity change, positive = activation, actives largely listed as activators; 1.3% of 330,000 active; also: % of control where 0% means no effect; nearly all actives have a fitted effect of over 60% in size
#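 Screening used a luciferase reporter fused to human ELG1 in HEK293T cells. Luminescence was read on a CCD plate imager after 16 hr exposure and 30 min ONE-Glo incubation.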
# FLuc modulator = firefly luciferase modulation, counter-screen for miR-21 project. Potency, µM (highest dose often 57.5 µM), for the others: at the highest dose activity change, negative = inhibition, most hits filed as inhibitors. purified FLuc, Km substrates, luminescence inhibition. AID 588342. 6.9% of 360,000 active. P08659;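 also: plate controls were vehicle for no effect and reference inhibitor for full effect; nearly all actives have a fitted effect of over 55% in size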
# Target sequence (P08659 whole entry, looked up): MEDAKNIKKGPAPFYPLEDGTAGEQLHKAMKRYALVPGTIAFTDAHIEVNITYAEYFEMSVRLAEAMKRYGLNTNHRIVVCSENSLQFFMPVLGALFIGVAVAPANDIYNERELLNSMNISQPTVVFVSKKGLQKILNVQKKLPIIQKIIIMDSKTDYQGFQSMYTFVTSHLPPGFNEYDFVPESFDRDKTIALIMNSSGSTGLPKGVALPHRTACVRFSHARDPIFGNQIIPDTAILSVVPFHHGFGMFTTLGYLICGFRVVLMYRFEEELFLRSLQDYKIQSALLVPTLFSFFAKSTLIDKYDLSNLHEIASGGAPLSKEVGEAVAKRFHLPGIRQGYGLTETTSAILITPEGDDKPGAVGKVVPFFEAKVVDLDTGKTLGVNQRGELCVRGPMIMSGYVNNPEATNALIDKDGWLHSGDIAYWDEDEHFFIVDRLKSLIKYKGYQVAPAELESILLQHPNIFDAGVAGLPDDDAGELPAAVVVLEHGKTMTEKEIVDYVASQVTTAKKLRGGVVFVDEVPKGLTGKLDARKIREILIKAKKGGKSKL
#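 Purified P. pyralis luciferase, 10 nM final, with Km-level 10 uM D-luciferin and 10 uM ATP in 50 mM Tris acetate pH 7.5, 10 mM Mg acetate, 0.01% Tween-20, 0.05% BSA; 6-point qHTS titration about 60 µM downward; luminescence read.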
# Rab9 promoter act = activators of Rab9 promoter. Huh7 Rab9 promoter-luciferase reporter, luminescence, 24 h. Potency, µM (series often up to 9.22 µM), without a hit: at the highest dose activation, negative = inhibition, usual class: activators. 2.8% of 320,000 active. AID 485297; also: % of control where 0% means no effect; nearly all actives have a fitted effect of over 60% in size
#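 Huh7 cells stably carrying a Rab9 promoter-luciferase reporter, 1500 cells per well in OP-MEM I with 10% FBS, treated with compound 24 hours at 37C. Luciferase activity read by luminescence after 10 minutes with Amplite reagent.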
# * marks the source's active call; other numbers are inactive results; ? = inconclusive; · = no result shown; [ ] = another dose, or the depositor's remark. Calls follow the shape of the dose curve; as a rule, active = well fitted curve in the direction sought with a large enough effect; inconclusive = small, poorly fitted or top-dose-only effect, or another doubt; inactive = no such curve, though single readings can be large; an effect the other way counts as inactive or inconclusive. Potency is read from the fitted curve at half-maximal effect.
SMILES,NPC1 prom act,ELG1 repair inh,SMN2 splice up,ELG1 genotox,FLuc modulator,Rab9 promoter act
CN(CC(=O)Nc1ccccc1Cl)C(=O)Cn1cnc2ccc(Cl)cc2c1=O,-3%,3%,·,1%,-2%,-2%
CC(=O)c1ccc(NC(=O)CSc2nc(Nc3ccccc3)nc(N3CCOCC3)n2)cc1,-4%,5.8µM*,·,2%,-4%,-4%
CN(CC(=O)Nc1cccc2ccccc12)C(=O)c1ccc(F)cc1F,-1%,0%,·,0%,3%,0%
COc1cc2ccccc2cc1C(=O)Nc1sc2c(c1C(N)=O)CCN(C(C)C)C2,-7%,-10%,·,-1%,9.5µM*,-6%
CCc1nnc(NC(=O)c2ccncc2)s1,-2%,?,-3%,8%,-17%,1%
Nc1nc(Br)c2c(F)cccc2c1-c1ccccc1,-3%,14%,-1%,0%,-12%,-2%
Cc1cccc(NC(=O)c2cc([N+](=O)[O-])ccc2NCC2CCCO2)n1 (centres undefined),-2%,15µM*,-21%,-16%,-2%,-9%
C/C(=N\NC(=O)C1(C)CC1(Br)Br)c1ccc(NC(=O)C2CCC2)cc1 (centres undefined),-4%,6.5µM*,-14%,-4%,3%,1%
CC(C)Oc1ccc(C(=O)Nc2ccc(Cl)c(S(=O)(=O)Nc3ccc(Cl)cc3)c2)cc1,-2%,?,-70%,-10%,15µM*,1%
NC(=O)c1ccccc1NC(=O)/C=C/c1ccc(Cl)cc1,1.8µM*,?,13µM*,3.7µM*,1.7µM*,2.5µM*
Cc1ccc(O)c(C(=O)c2cnn(-c3ccccc3)c2)c1,-1%,?,·,?,?,3%
COc1ccc(Br)cc1CNC(=O)c1nn(-c2ccc(C)cc2)c(=O)c2c1c1ccccc1n2C,·,·,1%,·,-4%,·
N#Cc1ccc(-c2nc3cc(Cl)ccc3c(=O)n2O)cc1,-5%,12µM*,·,-6%,1%,-2%
COc1cc(/C=C2\Oc3cc(O)ccc3C2=O)ccc1O,3.2µM*,?,·,23µM*,8.5µM*,4µM*
CCCc1nnc(NC(=O)C2CC(=O)N(C3CCCC3)C2)s1 (centres undefined),-6%,6%,·,0%,2%,-2%
CC(NCc1ccc(S(N)(=O)=O)cc1)C(=O)Nc1ccc([N+](=O)[O-])cc1Cl (centres undefined),-1%,23µM*,-5%,-2%,-3%,0%
Cc1ccccc1NC(=O)Nc1csc2c1CCCC2,·,·,5%,·,?,·
CC(=O)NCCc1ccc(C(=O)COC(=O)c2cc(C)oc2C)cc1,·,-1%,·,0%,·,·
Cc1cc(=O)n(CC(=O)Nc2ccc([N+](=O)[O-])cc2)c(-n2nc(C)cc2C)n1,·,·,·,·,7%,·
COc1cccc(/C=C/C(=C2/C(=O)N(c3ccccc3)N=C2C)c2ccccc2)c1OC,1%,7.3µM*,-43%,3%,-13%,-2%
COc1ccc2[nH]c(=O)cc(C(=O)O)c2c1,-5%,-1%,-4%,0%,-4%,-12%
Cc1ccn2c(NC3CCCC3)c(-c3ccsc3)nc2c1,1%,?,-30%,-6%,24µM*,-7%
O=[N+]([O-])c1ccc(O)c(/C=N/n2cnc3ccccc32)c1,6%,21µM*,-48%,-10%,27µM*,-3%
CCOC(=O)c1ccc(N2C(=O)c3[nH]nc(-c4ccc(OC)cc4)c3C2c2ccc(C)cc2)cc1 (centres undefined),·,·,-43%,·,-1%,·
CCOC(=O)CSc1nc2sc3c(c2c(=O)[nH]1)CC(C)(CC)OC3 (centres undefined),2%,13%,-11%,1%,-2%,-3%
SMILES,NPC1 prom act,ELG1 repair inh,SMN2 splice up,ELG1 genotox,FLuc modulator,Rab9 promoter act
CC(C(=O)NCc1cccc(Cl)c1)N1C(=O)c2ccccc2C1=O (centres undefined),3%,2%,·,0%,1%,-1%
COc1ccc(C2=NN(c3ccc(C(=O)O)cc3)C(c3ccc(OC)c(OC)c3)C2)cc1 (centres undefined),16%,?,·,23µM*,?,10%
CCc1nc2c(sc3nc4c(cc32)COC(C)(C)C4)c(=O)n1Cc1ccccc1,-6%,-5%,-34%,-5%,-10%,-13%
CN(C(=O)c1cc2ccccc2oc1=O)C1(C)CCS(=O)(=O)C1 (centres undefined),0%,3%,6%,4%,-19%,-6%
Cc1oc2c(C)c3oc(=O)c(CC(=O)N[C@@H](CCCNC(N)=O)C(=O)O)c(C)c3cc2c1C,-4%,0%,·,0%,?,0%
O=c1c(-c2ccccc2)n[nH]c2ccccc12,2.2µM*,?,·,0%,9.5µM*,3.5µM*
CCOC(=O)c1c(-c2ccc(OC)cc2)oc2ccc(OCc3ccccc3C)cc12,·,·,4%,·,-2%,·
COc1ccc(/C(N)=N/OC(=O)CCc2ccccc2)cc1OC,1%,?,3%,5%,-14%,-1%
Cc1cnc(C(=O)N2CCc3c([nH]c4ccccc34)C2c2ccc(F)cc2)cn1 (centres undefined),0%,?,·,-4%,-3%,-3%
CCc1nnc(NC(=S)Nc2ccccc2)s1,?,?,22µM*,-5%,?,?
Cc1c(C(=O)Nc2ccc(C(=O)O)cc2)nnn1-c1ccccc1,·,·,·,·,0.27µM*,·
O=C(Nc1cccc(C(=O)NC2CC2)c1)c1ccc(Cl)c(S(=O)(=O)N2CCOCC2)c1,0%,13µM*,·,-4%,-12%,1%
CCOC(=O)C1=C(C)NC(C)=C(C(=O)OCC)C1C(=O)OCC(=O)c1ccc2c(c1)OCCO2,1%,2.9µM*,-4%,14%,-18%,16%
COc1ccccc1CNc1ncnc2c1cnn2-c1ccc(C)cc1,·,·,·,·,17µM*,·
CC(=O)Nc1ccc(NC(=O)CN(c2ccc([N+](=O)[O-])cc2)S(=O)(=O)c2ccccc2)cc1,-5%,4%,·,3%,-14%,10%
O=C(c1ccco1)N1CCN(c2ncnc3c(-c4ccccc4)nsc23)CC1,3.2µM*,?,11%,-2%,11µM*,2.8µM*
O=C(COC(=O)CNC(=O)c1ccc(F)cc1)Nc1cccc(S(=O)(=O)N2CCCC2)c1,-4%,-5%,·,2%,-13%,-6%
C/C(=N/NC(=O)c1ccc(C)s1)c1cccc(NC(=O)COc2ccc(Cl)cc2C)c1,26%,1%,-8%,7%,5.4µM*,3%
N#CC1(c2ccc(NC(=O)c3ccccc3F)cc2)CCCC1,0.63µM*,?,2.8µM*,1.8µM*,1.9µM*,0.79µM*
Cc1ccccc1NCc1nc2ccccc2n1CCOc1ccccc1,·,·,18µM*,·,9.5µM*,·
CCOc1ccc2nc(NC(=O)c3nc(SCc4ccccc4C)ncc3Cl)sc2c1,·,·,11%,·,-12%,·
COc1ccc(S(=O)(=O)Nc2ccccc2C(=O)N2CCCCC2)cc1C,1%,0%,·,-3%,3%,-4%
